ADAM10 inh: inhibits human ADAM10; recombinant ADAM10, EDANS/DABCYL FRET peptide cleavage, 3 h; inhibition, % at 7 µM; 0.62% of 370,000 active; O14672; AID 720582;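 active means inhibition above a per-campaign cutoff equal to the mean of compounds falling between control-based bounds plus 3 SD, cut at about 20% in these data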;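 further: 0% = DMSO wells while the 100% control is not disclosed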
ADAM17 inh: ADAM17 inhibition, QFRET primary screen | P78536 | recombinant ADAM17, EDANS/DABCYL FRET peptide cleavage | inhibition, % at 6.95 µM | 0.83% of 370,000 active | AID 720648;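 active means inhibition above the mean of compounds lying between control limits plus 3 SD, set per campaign, cut at about 8.5% in these data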;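 further: 0% = DMSO-only wells as the low control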
Target sequence (P78536 215-824 limits assumed): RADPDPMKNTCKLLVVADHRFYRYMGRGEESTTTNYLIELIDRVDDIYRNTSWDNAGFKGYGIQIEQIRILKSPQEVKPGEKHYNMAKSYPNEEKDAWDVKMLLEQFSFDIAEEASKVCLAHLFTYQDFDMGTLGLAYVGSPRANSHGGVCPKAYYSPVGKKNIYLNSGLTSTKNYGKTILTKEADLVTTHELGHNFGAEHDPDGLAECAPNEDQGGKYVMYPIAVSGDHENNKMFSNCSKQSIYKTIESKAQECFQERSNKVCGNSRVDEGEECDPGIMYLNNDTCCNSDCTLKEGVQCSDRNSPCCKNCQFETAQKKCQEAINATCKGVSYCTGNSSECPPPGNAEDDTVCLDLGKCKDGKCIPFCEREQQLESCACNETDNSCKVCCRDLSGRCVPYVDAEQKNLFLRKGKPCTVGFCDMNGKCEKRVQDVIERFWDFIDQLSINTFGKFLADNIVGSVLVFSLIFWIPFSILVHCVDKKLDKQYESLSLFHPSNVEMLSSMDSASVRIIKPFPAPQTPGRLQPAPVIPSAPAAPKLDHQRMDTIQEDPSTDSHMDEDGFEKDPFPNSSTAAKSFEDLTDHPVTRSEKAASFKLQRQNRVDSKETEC
FGF22 binding: shifts melting point of recombinant human FGF22 | activity (Tm shift, normalised), % at 9.99 µM | 1.5% of 340,000 active | Q9HCT0 | recombinant FGF22 thermal shift, SYPRO orange fluorescence; percent of sucrose octasulfate shift, DMSO zero;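 active means mean Tm shift, scaled 0 neutral to 100 positive control, at about 1.3% or above, every replicate too, limit read from the data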
KLK7 zymogen act: proKLK7 (human) activation, primary screen | P49862 | purified proKLK7, EDANS-DABCYL substrate fluorescence; 100% is mature enzyme control, 0% vehicle | activation, % at 7 µM | 0.9% of 370,000 active | AID 652039;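 active means activation above the mean of all tested compounds plus 3 SD, computed per campaign excluding outliers beyond control limits, cut at about 13% in these data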
rRNA inh HTS: inhibitors of bacterial rRNA selective over humanized ribosomes. E. coli WT GFP vs humanized-ribosome RFP mutants, fluorescence, 24 h; active compounds read low; DMSO median 0, no signal -100. GFP signal change (wild-type ribosome), % (no concentration beside the values). 1.6% of 350,000 active;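 active means significant combined selectivity score with lowered wild-type GFP, culture density cut under 30%, mutant RFP and density less affected; inactive means any of these conditions unmet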
* hit, by the source's call; i = inactive; · = not tested or not shown. An excerpt weighted towards active compounds, which were near 3.8% of everything screened.

SMILES	ADAM10 inh	ADAM17 inh	FGF22 binding	KLK7 zymogen act	rRNA inh HTS
COc1cc(-c2cc(-c3ccccc3)nc(SCC(=O)O)c2C#N)cc(OC)c1OC	-9.2	-2.3	-0.2	0.7	-29.0*
Cc1ccccc1Nc1cccc2nonc12	4.3	1.6	0.7	7.2	-39.6*
COc1cc(C(=O)N/N=C(\Cc2ncc[nH]2)c2ccccc2)cc(OC)c1OC	-1.8	-5.3	0.1	3.1	-32.4*
C[C@H]1CN([C@@H](C)CO)C(=O)Cc2cc(NC(=O)CCCN(C)C)ccc2O[C@H]1CN(C)S(=O)(=O)c1ccc(F)cc1	·	·	0.2	·	-0.8
N/C(=N\NC(=O)c1ccc(F)cc1)c1cc2ccccc2oc1=O	-39.1	-10.8	43.2*	0.4	0.8
CN(C)CC(=O)Nc1ccc2c(c1)[C@H]1C[C@H](CC(=O)NCC3CC3)O[C@H](CO)[C@H]1O2	·	·	0.1	·	2.6
CC(C)(C)c1ccc(C(=O)c2cn[nH]c2-c2ccccc2O)cc1	4.3	2.9	-0.1	0.3	-22.0*
CN1CCC/C1=C1/C(=O)N(c2ccccc2)N=C1NC(=O)Nc1cccc(Cl)c1	3.6	0.6	-0.6	0.4	-31.2*
C=CCSc1cc(C)nc2c(-c3ccc(Cl)cc3)c(C)nn12	-2.2	-2.0	0.0	-0.2	-51.4
COCC(=O)Nc1ccc2c(c1)C(=O)N(C)C[C@H](OC)[C@@H](C)CN(C(=O)c1cnccn1)[C@@H](C)CO2	·	·	-0.1	·	2.0
O=C(/C=C\Nc1ccc2c(c1)OCO2)c1ccc(Cl)s1	-3.1	0.4	43.4*	0.3	8.7
C[C@@H]1CCCCO[C@H](CN(C)C(=O)Nc2ccc(F)cc2)[C@@H](C)CN([C@@H](C)CO)C(=O)c2cc(NC(=O)Nc3ccc(C(F)(F)F)cc3)ccc2O1	·	·	1.0	·	-6.2
Cc1ccn2c(NC(C)(C)C)c(-c3cccs3)nc2c1	i	-362.7	0.2	-6.8	-13.4
Cc1cc(C)cc(N=Cc2c(O)c3ccccc3oc2=O)c1	0.6	-3.6	0.6	0.4	16.1
Cc1ccc(S(=O)(=O)N[C@@H]2CC[C@@H](CC(=O)NCCCN(C)C)O[C@@H]2CO)cc1	·	·	-0.1	·	0.9
C[C@H](CO)N1C[C@H](C)[C@@H](CN(C)C(=O)Nc2ccc(F)cc2)OCCCC[C@H](C)Oc2ccc(NC(=O)Nc3ccc(C(F)(F)F)cc3)cc2C1=O	·	·	1.2*	·	0.1
CC1(C)CC(Cc2ccc(Cl)nc2)N(C(=O)OC(C)(C)C)C1 (centres undefined)	6.2	5.6	43.5*	0.6	-5.4
Cc1ccc(S(=O)(=O)N[C@@H]2CC[C@@H](CC(=O)NC3CCCCC3)O[C@H]2CO)cc1	·	·	0.0	·	-0.2
CC(C)Cc1ccc(S(=O)(=O)Nc2ccc3[nH]c(=O)[nH]c3c2)cc1	11.5	3.1	-0.2	-1.1	-25.5*
CN1CCSc2ccc(C(=O)NCc3cccc(Br)c3)cc21	i	-461.8	0.3	10.1	2.8
CCOC(=O)CNC(=O)C1Cc2ccccc2CN1S(=O)(=O)c1cccs1 (centres undefined)	-6.7	-2.3	43.4*	-0.4	6.4
CC(C)CN1CCN(CCCOC(=O)Nc2cccc3ccccc23)CC1C (centres undefined)	-5.7	-3.5	44.2*	-0.9	-0.9
Cc1cc(C)n2cc(CSc3ccccn3)nc2n1	-64.2	-17.2	0.3	1.1	8.0
O=C(NCCCn1ccnc1)c1ccc(Cl)cc1[N+](=O)[O-]	-12.8	-6.3	43.4*	-0.7	·
O=c1oc2cc(OCc3c(F)c(F)c(F)c(F)c3F)ccc2cc1-c1ccccn1	-70.2	-18.5	-0.1	-2.1	-2.4
SMILES	ADAM10 inh	ADAM17 inh	FGF22 binding	KLK7 zymogen act	rRNA inh HTS
Cc1cc2oc(=O)cc(CN3CCOCC3)c2cc1C	-1.7	-4.6	·	-0.3	·
Cc1ccc(S(=O)(=O)N[C@@H]2C=C[C@H](CC(=O)O)O[C@H]2CO)cc1	·	·	-0.2	·	3.6
CN(C)S(=O)(=O)c1ccc(NC(=O)c2cc3ccccc3o2)cc1	-2.3	-1.2	·	-0.3	·
Cc1ccccc1NC(=O)CN1CCN(c2nc(-c3ccccc3)cs2)CC1	6.4	3.5	·	0.7	·
N#CC1(Nc2ccc(-c3ccc(NC4(C#N)CCCC4)cc3)cc2)CCCC1	21.8*	18.5*	-0.8	-0.3	·
CCOc1ccc(CCNC(=O)CCOc2cc(C)ccc2C)cc1OCC	-1.2	1.8	1.9*	-0.2	3.5
CCOC(=O)CNC(=S)N(Cc1ccccc1)Cc1ccccc1F	10.9	4.0	42.4	0.6	-33.8*
O=C(/C=C/c1ccccc1)Oc1ccccc1C(=S)N1CCOCC1	4.7	0.0	43.2*	-0.4	-14.8
CCCc1ccc(-c2ccc(/C=C/C(=O)O)cc2)nc1	-46.5	-13.3	0.3	0.4	-26.2*
COc1ccc(-c2cc(C3CCN(Cc4cccc(C(F)(F)F)c4)CC3)[nH]n2)cc1	23.9*	12.3*	-0.2	0.2	·
O=C(NCc1ccc(S(=O)(=O)NC2CCCCC2)s1)c1ccccc1	-0.6	-4.8	0.2	-0.2	-9.4
COc1ccc(S(=O)(=O)N(C)C[C@@H]2Oc3ccc(NC(=O)Nc4ccc5c(c4)OCO5)cc3C(=O)N([C@H](C)CO)C[C@@H]2C)cc1	·	·	-0.3	·	-1.1
CO[C@H]1CN(C)C(=O)c2ccc(NC(C)=O)cc2OC[C@@H](C)N(Cc2ccccc2C(=O)O)C[C@@H]1C	·	·	-0.1	·	1.1
O=C(C[C@H]1CC[C@H]2NC[C@H](O)COC[C@@H]2O1)NCCN1CCCCC1	·	·	-0.5	·	4.1
O=c1[nH]c2cc([N+](=O)[O-])ccc2c2cc(Br)ccc12	-3.5	-5.1	-0.2	-1.0	5.7
C[C@H]1CCCCO[C@@H](CN(C)C(=O)Nc2ccc(C(F)(F)F)cc2)[C@@H](C)CN([C@@H](C)CO)C(=O)c2cc(NC(=O)Nc3ccc(C(F)(F)F)cc3)ccc2O1	·	·	0.1	·	4.7
COc1ccc(CN(C(=O)CSc2nnc(-c3c[nH]c4ccccc34)o2)c2ccc(F)cc2)cc1OC	21.5*	8.1	·	0.6	·
O=C(NN=Cc1cc(Br)c(O)c(Br)c1)c1ccccc1NS(=O)(=O)c1cccs1	-114.9	-28.2	·	-1.1	-24.8*
O=S(=O)(NCC[C@@H]1CC[C@H](NS(=O)(=O)c2ccccc2Cl)[C@H](CO)O1)c1ccc(Cl)cc1	·	·	0.7	·	-6.5
CC[C@H](NC(=O)[C@@H](Cc1ccccc1)NC(=O)[C@H]1O[C@@H](n2ccc(=O)[nH]c2=O)[C@H](O)[C@@H]1O)c1ccccc1	1.8	-0.8	0.1	-0.4	15.7
COc1ccc(NC(=O)c2ccc(-c3ccccc3C(F)(F)F)o2)cc1	3.5	2.5	44.2*	-1.3	-22.0
Cc1ccc(-c2cc(C(=O)N3CCOCC3)c3ccccc3n2)o1	i	i	0.0	111.7*	17.5
CCOC(=O)C(C)Sc1nnc2n1C(C)(C)Cc1ccccc1-2 (centres undefined)	-0.1	-0.8	·	-0.4	-22.1*
O=C(Cc1ccncc1)N1CC(=O)N2[C@H](C1)[C@H](c1ccc(C3=CCCC3)cc1)[C@@H]2CO	·	·	·	·	5.2
COc1ccc(NC(=S)Nc2ccc(OC(F)F)cc2)cn1	0.1	2.0	43.4*	-0.8	-22.0
Cc1c(C(=O)NCc2ccc(F)cc2)sc(=O)n1Cc1ccc(Cl)c(Cl)c1	4.9	4.6	-0.3	0.6	-15.2
CCOCCOC(=O)C(C)Oc1ccc(Oc2nc(Cl)ccc2Cl)cc1 (centres undefined)	-4.8	-2.8	43.3*	-0.3	-21.4
